Measured values taken from the supplement of paper PMC6555819.

Columns and labels:
Test in all cases: PBM binding z-score (relative to random genomic background probes); higher = stronger binding; sequences stand for … in GC…GCGATTGACAGCGTAGAATGAAGG
[1] = test system: FXR:RXRa (NR concentration 270 nM, RXRa partner concentration 90 nM)
Summary of the method: (§1)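 Custom Agilent 4×180K protein-binding microarrays carried double-stranded probes, each with a 34-nt variable region. These regions held direct-repeat seeds, single-nucleotide variants, half-site ablations and random human genomic background sequences. Ligand-free nuclear receptor dimers were incubated on the arrays for 1 h, antibodies against each partner (one per run) detected binding, and scanned fluorescence was regression-normalized. Binding z-scores take the random background probes as reference.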

[2] = test system: LXRa:RXRa (NR concentration 270 nM, RXRa partner concentration 90 nM)
Summary of the method: as §1

[3] = test system: LXRa homodimer (NR concentration 270 nM)
Summary of the method: as §1

[4] = test system: LXRb:RXRa (NR concentration 270 nM, RXRa partner concentration 90 nM)
Summary of the method: as §1

[5] = test system: LXRb homodimer (NR concentration 270 nM)
Summary of the method: as §1

[6] = test system: PPARa:RXRa (NR concentration 270 nM, RXRa partner concentration 90 nM)
Summary of the method: as §1

[7] = test system: PPARg:RXRa (NR concentration 180 nM, RXRa partner concentration 90 nM)
Summary of the method: as §1

[8] = test system: PPARg:RXRa 270nM:90nM, anti-RXR (NR concentration 270 nM, RXRa partner concentration 90 nM)
Summary of the method: as §1

[9] = test system: PPARg:RXRa 30nM:10nM, anti-RXR (NR concentration 30 nM, RXRa partner concentration 10 nM)
Summary of the method: as §1

[10] = test system: PPARg:RXRa 90nM:30nM, anti-RXR (NR concentration 90 nM, RXRa partner concentration 30 nM)
Summary of the method: as §1

[11] = test system: PPARg:RXRa DBDmut IVT, anti-RXR (DBD mutation: RXRa K156A/R161A, NR concentration 270 nM, RXRa partner concentration 90 nM)
Summary of the method: as §1

[12] = test system: PPARg:RXRa IVT, anti-PPARg (NR concentration 270 nM, RXRa partner concentration 90 nM)
Summary of the method: as §1

[13] = test system: PPARg DBDmut:RXRa IVT, anti-PPARg (DBD mutation: PPARg1 K132A/R137A, NR concentration 270 nM, RXRa partner concentration 90 nM)
Summary of the method: as §1

[14] = test system: PPARg DBDmut IVT, anti-PPARg (DBD mutation: PPARg1 K132A/R137A, NR concentration 270 nM)
Summary of the method: as §1

[15] = test system: PPARg homodimer (NR concentration 180 nM)
Summary of the method: as §1

[16] = test system: PXR:RXRa (NR concentration 270 nM, RXRa partner concentration 90 nM)
Summary of the method: as §1

[17] = test system: PXR homodimer (NR concentration 270 nM)
Summary of the method: as §1

[18] = test system: RARa:RXR (NR concentration 270 nM, RXRa partner concentration 90 nM)
Summary of the method: as §1

[19] = test system: RARa homodimer (NR concentration 270 nM)
Summary of the method: as §1

[20] = test system: RARb:RXRa (NR concentration 270 nM, RXRa partner concentration 90 nM)
Summary of the method: as §1

Sequence	PBM binding z-score [1]	PBM binding z-score [2]	PBM binding z-score [3]	PBM binding z-score [4]	PBM binding z-score [5]	PBM binding z-score [6]	PBM binding z-score [7]	PBM binding z-score [8]	PBM binding z-score [9]	PBM binding z-score [10]	PBM binding z-score [11]	PBM binding z-score [12]	PBM binding z-score [13]	PBM binding z-score [14]	PBM binding z-score [15]	PBM binding z-score [16]	PBM binding z-score [17]	PBM binding z-score [18]	PBM binding z-score [19]	PBM binding z-score [20]
CGAGCTAGGTCATTGACAGGACAGTGAATAGTAA	5.01	3.11	0.348	2	-0.314	3.33	2.12	2.15	0.406	1.34	3.51	2.78	0.0808	-0.146	0.918	1.54	0.31	2.18	-0.128	3.66
GCTCACGGGTCAAAGGTTATAGCATGAATAGAAT	7.17	5.69	0.496	5.67	0.379	6.85	9.36	8.27	6.88	8.29	2.57	4.03	0.462	0.56	2.09	6.14	0.22	8.47	0.284	4.46
TTACGAAGGTGAAGGTCGTTGATCCCTCTGTAGA	2.35	1.9	-0.207	1.48	-0.709	2.66	2.48	3.86	2.7	3.16	1.43	2.62	0.0113	-0.332	0.462	1.58	-0.113	1.68	-0.46	2.23
CCTCGGAGGACAACAGGAGGTCAGATCTGCCAGA	1.11	2.26	2.76	1.83	-0.568	1.91	0.67	0.241	-0.484	-0.22	0.382	0.149	-0.732	-1.41	1.21	2.05	0.364	2.18	0.26	2.81
ATCTCTACGTAAAGATAGTTCAGTGAATGCAAAT	-0.547	-0.0846	0.644	0.0178	0.419	-0.229	0.493	0.104	0.0785	0.04	-0.595	0.188	0.317	1.43	-0.705	0.115	0.219	-0.211	0.168	0.474
CAAACTAGGTCACGAAAGGTCAAACTCGAATGAC	7.61	8.32	8.55	7.66	3.3	6.75	10.5	8.69	6.95	8.93	8.89	8.97	2.74	2.02	5.15	7.23	4.8	7.97	4.28	5.84
TCGAGTAGGTGACCAATGGGGCATTCAGCTTTCT	-0.0525	-0.335	-0.709	-0.15	-1.02	0.875	0.524	1.12	1.01	0.794	4.22	3.6	-0.451	-1.19	-0.701	-0.233	-1.05	-0.0879	-1.72	0.567
CGTCAAAGTTCGACTAAGGTAACGTAAAGCACGC	1.87	1.33	0.0441	1.16	0.121	1.88	1.33	2.15	0.439	1.37	0.0158	0.996	-0.0779	-0.2	1	2.49	0.543	1.92	0.582	2.49
CCTTACGGATCACGAGGTTATAGCACGACGAGCG	0.639	1.1	0.818	1.11	0.481	1.48	1.06	0.294	0.0325	0.104	0.221	0.106	-0.412	0.232	1.02	1.02	0.695	1.36	0.995	0.621
CCAGACAGGTGAGACGGTAACTCAGCCTCGATTA	-0.078	-0.00881	0.268	-0.263	-0.377	0.144	0.367	0.232	-0.249	-0.285	1.25	0.131	0.0493	-0.407	1	-0.403	0.193	-0.309	0.615	0.413
TCGAGTAGGTTAGTCGCGGCATTCAGCCAACATA	-0.279	-0.139	-0.606	-0.576	-1.32	0.228	-0.37	0.565	1.03	0.9	1.72	0.971	-0.971	-1.42	-0.911	-0.398	-0.771	-0.208	-0.937	-0.138
TTTAGTTGGTCACGGAGGTCACACACGACGGGTA	3.66	3.83	3.02	3.45	1.48	4.21	4.64	4.76	2.06	3.63	3.69	5.36	1.78	1.9	3.37	4.93	1.92	4.96	2.05	4.08
CGAACTAGGTCATTGACAGAACAGTGAATAGTAA	4.26	2.84	0.516	2	0.18	4.66	7.52	6.34	4.05	5.58	7.82	8.32	1.7	2.64	1.37	1.39	-0.216	1.99	0.356	3.56
CCAGACAGGTGAGAAGGTAACTTAGCCTCGATTA	0.0387	0.133	-0.108	0.0826	-0.355	0.501	0.351	0.351	-0.0164	0.0696	0.936	0.458	0.104	-0.619	1.19	-0.169	0.402	0.0746	0.973	0.689
